Reference: the supplement of paper PMC10849652
About 8,800 targets were measured; listed, in parts, are those with a hit and a random draw of the rest. About 0.5% of all pairs of compound and target were hits.

compound: CN1CCc2c(c3ccccc3n2Cc2ccc(C(=O)NO)cc2)C1 [Tubastatin A]; assay: log2 fold change, soluble protein after heating vs DMSO (PISA); higher = thermal stabilisation; K562 lysate, 10 uM; active = over 0.2 and 3.5 SD of the protein, either way, in both replicates (recomputed)
Procedure, shortened: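 K562 pellets were dounce-homogenised in PBS pH 7.4 containing 1 mM MgCl2, and the crude extract, at 1 mg/mL protein, was exposed to 10 μM compound for 30 min. Aliquots were heated for 3 min across 48°C-58°C, pooled, brought to 0.5% NP-40 at 4°C and spun at 21,000xg for 90 min, with the supernatant taken as soluble protein. TMTpro 16plex LC-MS/MS with equalised channel sums quantified that protein. Values are log-two fold changes in thermal stability relative to solvent controls, taken from duplicates.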

UniProt P35573, sequence (P35573 whole entry, looked up): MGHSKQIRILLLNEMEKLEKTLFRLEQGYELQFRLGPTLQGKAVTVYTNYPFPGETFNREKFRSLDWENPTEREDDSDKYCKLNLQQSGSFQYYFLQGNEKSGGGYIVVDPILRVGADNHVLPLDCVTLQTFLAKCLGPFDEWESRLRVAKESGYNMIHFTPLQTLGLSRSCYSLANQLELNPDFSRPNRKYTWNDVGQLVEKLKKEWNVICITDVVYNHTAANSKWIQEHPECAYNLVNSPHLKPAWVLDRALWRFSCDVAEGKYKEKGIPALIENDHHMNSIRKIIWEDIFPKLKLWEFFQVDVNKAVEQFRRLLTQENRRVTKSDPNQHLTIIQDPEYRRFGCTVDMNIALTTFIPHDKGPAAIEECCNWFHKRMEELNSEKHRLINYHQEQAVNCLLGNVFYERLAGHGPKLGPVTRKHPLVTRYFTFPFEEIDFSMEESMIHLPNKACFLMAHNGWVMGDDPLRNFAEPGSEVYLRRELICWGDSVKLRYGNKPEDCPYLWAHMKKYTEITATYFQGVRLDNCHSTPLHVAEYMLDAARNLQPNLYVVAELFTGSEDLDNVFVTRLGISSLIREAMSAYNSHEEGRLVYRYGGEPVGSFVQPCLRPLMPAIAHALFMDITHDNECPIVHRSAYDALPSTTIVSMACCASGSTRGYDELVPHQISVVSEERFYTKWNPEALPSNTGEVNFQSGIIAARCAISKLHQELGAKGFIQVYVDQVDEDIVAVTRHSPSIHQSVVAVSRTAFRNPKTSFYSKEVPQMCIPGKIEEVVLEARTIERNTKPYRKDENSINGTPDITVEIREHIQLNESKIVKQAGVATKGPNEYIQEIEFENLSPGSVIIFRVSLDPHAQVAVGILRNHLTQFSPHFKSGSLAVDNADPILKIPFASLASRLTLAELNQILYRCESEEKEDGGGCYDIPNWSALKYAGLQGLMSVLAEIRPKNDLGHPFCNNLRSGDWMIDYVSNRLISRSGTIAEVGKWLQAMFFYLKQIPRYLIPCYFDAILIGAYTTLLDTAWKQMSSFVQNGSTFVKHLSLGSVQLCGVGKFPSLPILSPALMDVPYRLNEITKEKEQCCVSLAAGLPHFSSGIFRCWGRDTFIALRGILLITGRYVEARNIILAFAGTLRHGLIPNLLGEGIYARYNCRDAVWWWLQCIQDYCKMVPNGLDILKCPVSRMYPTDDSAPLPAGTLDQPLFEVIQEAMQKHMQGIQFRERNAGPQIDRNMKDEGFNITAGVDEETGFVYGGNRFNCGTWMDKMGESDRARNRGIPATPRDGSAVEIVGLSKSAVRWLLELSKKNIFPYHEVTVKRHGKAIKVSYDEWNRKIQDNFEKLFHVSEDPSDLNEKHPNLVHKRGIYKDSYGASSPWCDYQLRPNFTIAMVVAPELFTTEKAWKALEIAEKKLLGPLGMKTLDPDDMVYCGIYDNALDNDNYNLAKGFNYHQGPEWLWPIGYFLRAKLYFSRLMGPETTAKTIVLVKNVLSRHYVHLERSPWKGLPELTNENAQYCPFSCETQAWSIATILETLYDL
UniProt Q9UPW5, sequence (Q9UPW5 whole entry, looked up): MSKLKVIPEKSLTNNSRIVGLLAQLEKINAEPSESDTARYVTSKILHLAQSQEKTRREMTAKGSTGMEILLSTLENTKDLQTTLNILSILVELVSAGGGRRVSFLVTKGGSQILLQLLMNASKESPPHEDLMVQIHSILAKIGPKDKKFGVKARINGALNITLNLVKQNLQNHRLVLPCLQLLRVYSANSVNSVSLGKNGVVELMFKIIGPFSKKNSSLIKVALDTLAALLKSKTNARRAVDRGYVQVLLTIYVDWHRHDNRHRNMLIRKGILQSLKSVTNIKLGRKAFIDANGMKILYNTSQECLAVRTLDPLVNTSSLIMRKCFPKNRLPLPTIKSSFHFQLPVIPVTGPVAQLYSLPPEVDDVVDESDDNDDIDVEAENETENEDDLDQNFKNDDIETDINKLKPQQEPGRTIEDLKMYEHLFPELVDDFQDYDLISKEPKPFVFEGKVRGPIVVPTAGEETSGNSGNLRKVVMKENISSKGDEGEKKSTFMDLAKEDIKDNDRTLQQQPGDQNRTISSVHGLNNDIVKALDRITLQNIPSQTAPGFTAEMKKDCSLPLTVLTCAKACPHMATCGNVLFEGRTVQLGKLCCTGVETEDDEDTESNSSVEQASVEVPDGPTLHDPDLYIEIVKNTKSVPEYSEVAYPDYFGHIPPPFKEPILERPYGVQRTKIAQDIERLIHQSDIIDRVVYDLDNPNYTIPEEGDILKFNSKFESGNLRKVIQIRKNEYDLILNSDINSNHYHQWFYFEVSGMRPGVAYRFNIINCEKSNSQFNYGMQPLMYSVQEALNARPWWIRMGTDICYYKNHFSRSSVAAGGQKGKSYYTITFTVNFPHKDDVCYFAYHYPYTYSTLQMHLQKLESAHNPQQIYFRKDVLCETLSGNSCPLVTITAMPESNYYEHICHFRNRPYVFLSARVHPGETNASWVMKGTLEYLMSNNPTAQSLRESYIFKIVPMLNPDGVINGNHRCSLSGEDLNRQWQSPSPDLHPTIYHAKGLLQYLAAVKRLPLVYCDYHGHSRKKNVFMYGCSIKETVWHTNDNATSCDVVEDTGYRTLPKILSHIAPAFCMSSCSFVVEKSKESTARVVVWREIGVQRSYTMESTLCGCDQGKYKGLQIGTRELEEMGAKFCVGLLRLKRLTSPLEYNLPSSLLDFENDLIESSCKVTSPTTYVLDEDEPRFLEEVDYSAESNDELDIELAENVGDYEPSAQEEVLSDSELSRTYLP
UniProt Q9BVK2, sequence (Q9BVK2 whole entry, looked up): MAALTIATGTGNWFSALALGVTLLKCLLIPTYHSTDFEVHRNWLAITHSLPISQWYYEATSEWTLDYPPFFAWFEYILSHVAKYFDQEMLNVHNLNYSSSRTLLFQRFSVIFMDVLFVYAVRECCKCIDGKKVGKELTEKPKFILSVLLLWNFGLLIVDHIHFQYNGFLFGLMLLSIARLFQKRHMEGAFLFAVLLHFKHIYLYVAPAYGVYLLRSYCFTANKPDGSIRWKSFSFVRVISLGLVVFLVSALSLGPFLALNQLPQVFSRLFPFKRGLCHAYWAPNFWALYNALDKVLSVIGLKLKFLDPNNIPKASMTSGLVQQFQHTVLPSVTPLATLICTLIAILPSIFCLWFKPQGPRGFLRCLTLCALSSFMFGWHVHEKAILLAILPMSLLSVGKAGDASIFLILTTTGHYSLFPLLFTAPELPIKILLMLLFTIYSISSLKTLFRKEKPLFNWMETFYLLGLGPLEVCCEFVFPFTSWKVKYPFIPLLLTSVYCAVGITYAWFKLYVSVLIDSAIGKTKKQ
UniProt P17707, sequence (P17707 whole entry, looked up): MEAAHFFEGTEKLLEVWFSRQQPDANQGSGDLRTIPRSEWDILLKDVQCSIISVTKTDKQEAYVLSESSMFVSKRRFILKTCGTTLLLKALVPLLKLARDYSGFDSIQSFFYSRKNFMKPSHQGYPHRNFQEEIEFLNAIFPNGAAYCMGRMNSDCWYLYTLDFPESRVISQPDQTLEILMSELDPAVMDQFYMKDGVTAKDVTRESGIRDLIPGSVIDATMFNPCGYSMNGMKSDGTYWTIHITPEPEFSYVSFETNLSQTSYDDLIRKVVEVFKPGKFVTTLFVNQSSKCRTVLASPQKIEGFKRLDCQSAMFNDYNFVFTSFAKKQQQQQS
UniProt P52895, sequence (P52895 whole entry, looked up): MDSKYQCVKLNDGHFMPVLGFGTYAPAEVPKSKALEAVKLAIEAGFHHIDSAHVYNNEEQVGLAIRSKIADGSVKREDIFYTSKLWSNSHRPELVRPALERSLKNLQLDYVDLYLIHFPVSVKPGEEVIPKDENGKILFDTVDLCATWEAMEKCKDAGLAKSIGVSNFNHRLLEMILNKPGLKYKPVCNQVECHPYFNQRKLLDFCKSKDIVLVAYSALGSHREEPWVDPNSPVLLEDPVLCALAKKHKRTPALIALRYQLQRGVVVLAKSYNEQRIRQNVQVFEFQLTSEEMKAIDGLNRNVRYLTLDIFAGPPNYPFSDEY
UniProt Q8N6T3, sequence (Q8N6T3 whole entry, looked up): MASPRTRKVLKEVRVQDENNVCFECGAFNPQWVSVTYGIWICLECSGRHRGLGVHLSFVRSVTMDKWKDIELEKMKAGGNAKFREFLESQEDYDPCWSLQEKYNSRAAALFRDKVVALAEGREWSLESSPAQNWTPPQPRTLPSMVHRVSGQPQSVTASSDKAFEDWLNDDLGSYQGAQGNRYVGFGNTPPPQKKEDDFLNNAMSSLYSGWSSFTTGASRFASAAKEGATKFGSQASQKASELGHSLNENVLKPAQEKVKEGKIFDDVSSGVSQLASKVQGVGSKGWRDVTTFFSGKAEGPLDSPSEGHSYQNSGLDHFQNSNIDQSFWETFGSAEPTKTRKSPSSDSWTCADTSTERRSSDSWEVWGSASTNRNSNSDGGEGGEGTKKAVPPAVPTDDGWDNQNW
UniProt Q99943, sequence (Q99943 whole entry, looked up): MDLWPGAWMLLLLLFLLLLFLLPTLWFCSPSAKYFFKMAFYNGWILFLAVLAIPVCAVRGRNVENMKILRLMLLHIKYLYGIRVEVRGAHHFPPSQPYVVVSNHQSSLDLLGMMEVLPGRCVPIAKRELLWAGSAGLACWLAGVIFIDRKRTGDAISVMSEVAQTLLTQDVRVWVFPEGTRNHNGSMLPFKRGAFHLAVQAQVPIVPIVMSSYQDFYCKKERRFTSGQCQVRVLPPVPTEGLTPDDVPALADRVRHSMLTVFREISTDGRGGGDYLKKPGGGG
UniProt Q9NWX5, sequence (Q9NWX5 whole entry, looked up): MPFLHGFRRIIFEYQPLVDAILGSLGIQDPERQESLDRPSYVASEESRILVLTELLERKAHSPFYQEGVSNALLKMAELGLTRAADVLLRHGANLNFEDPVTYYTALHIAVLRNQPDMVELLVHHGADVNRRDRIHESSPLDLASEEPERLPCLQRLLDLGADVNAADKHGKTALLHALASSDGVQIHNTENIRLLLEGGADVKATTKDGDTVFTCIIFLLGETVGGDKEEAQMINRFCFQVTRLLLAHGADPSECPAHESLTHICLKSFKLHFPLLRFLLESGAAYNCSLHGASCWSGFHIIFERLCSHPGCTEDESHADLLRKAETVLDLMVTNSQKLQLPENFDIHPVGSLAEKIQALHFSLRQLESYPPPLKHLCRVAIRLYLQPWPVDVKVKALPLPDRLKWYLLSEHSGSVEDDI

log2 fold change, inactive:
APOB (UniProt P04114) 0.099
AKR1B1 (UniProt P15121) 0.023
AGTPBP1 (UniProt Q9UPW5) 0.046
ABCF2 isoform 2 (UniProt Q9UG63) -0.169
ARFGAP1 (UniProt Q8N6T3) -0.008
AMD1 (UniProt P17707) -0.084
AGPAT1 (UniProt Q99943) -0.015
ASB6 (UniProt Q9NWX5) 0.014
AGL (UniProt P35573) -0.099
ALDH5A1 isoform 2 (UniProt P51649) 0.048
AKR1C2 (UniProt P52895) 0.061
ALG8 (UniProt Q9BVK2) -0.118
ARMC6 (UniProt Q6NXE6) -0.171
